High-throughput results: PubChem BioAssay, Johns Hopkins Ion Channel Center
KCNQ2 block: inhibitors of rat KCNQ2 potassium channel; 310,000 tested, 1.1% active; B-score at 10 µM; AID 2156; O88943; CHO-K1 KCNQ2, FluxOR thallium flux, 20 min; stronger effect = lower value;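 active = fluorescence ratio B-score at most minus 3 library SDs, with starting brightness B-score within 2 library SDs, cut at about -5.5 in these data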
KCNQ2 pot: potentiators of rat KCNQ2 potassium channel; O88943; CHO-K1 KCNQ2, FluxOR thallium flux fluorescence; stronger effect = higher value; B-score at 10 µM; 310,000 tested, 0.54% active; AID 2239;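 active = fluorescence ratio B-score at least 3 SD of library B-scores, with initial fluorescence B-score within 3 of them, cut at about 5.3 in these data; same plate scores as AID 2156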;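 also: B-score of peak minus minimum over baseline fluorescence ratio after K+ and Tl+ stimulus; positive B-score means potentiation of KCNQ2 with more thallium influx and brighter signal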
Kir21 conf inh: confirmation of mouse Kir2.1 potassium channel inhibitors; Tl flux remaining, % of negative control (stronger effect = lower value), % at 10 µM; Kir2.1-expressing cells, FluxOR thallium flux fluorescence; stronger effect = lower value; shares compounds with KCNQ2 pot; 2,300 tested, 41% active;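 active = Primary-screen hit whose thallium flux fell at least 3 control SD below untreated wells in both duplicates, with normal baseline fluorescence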;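 also: 0% = blank wells without stimulus and 100% = stimulated no-compound controls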
HEK293 ctr: parental HEK293 activity in Kir2.1 inhibitor counter-screen; parental HEK293 cells, FluxOR thallium flux fluorescence; 0% = unstimulated blank wells; AID 2105; shares compounds with KCNQ2 pot; 2,300 tested, 19% active; FluxOR signal as % of negative control (100 = no effect), % at 10 µM;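 active = dye signal at least 3 control SD above or below untreated wells in both duplicates, raw fluorescence within 3, either direction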;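 also: percent is based on the flux ratio of peak minus minimum fluorescence over baseline F0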
CHO-K1 Tl ctr: alters thallium flux in parental CHO-K1 cells, KCNQ2 counter-screen. shares compounds with KCNQ2 pot. FluxOR thallium flux fluorescence; zero = vehicle mean+3SD, 100% = vehicle-minus-blank window. activity increase over 3SD of controls, % at 10 µM. 1,200 tested, 43% active. AID 2282;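 active = signal rise of at least 3 SD above the untreated control mean, in both duplicate wells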;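 also: counter screen of KCNQ2 potentiator hits so any rise reflects channel-independent effects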
KCNQ1 pot spec: tests whether KCNQ2 potentiators also act on human KCNQ1 | shares compounds with KCNQ2 pot | CHO KCNQ1 stable, FluxOR thallium flux fluorescence; beyond 3SD, as % of vehicle-control signal | activation over 3SD threshold, % at 10 µM | 1,200 tested, 28% active;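 active = fluorescence ratio rise of at least 3 SD of vehicle wells above their mean, in both replicate wells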;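 also: 0% = vehicle mean plus 3 SD and 100% = vehicle minus unstimulated blank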
KCNQ2 pot conf: rat KCNQ2 channel potentiator confirmation | shares compounds with KCNQ2 pot | CHO-KCNQ2 cells, FluxOR thallium flux fluorescence | potentiation, less the hit threshold, % at 10 µM | 1,200 tested, 68% active | AID 2287;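 active = fluorescence ratio rising 3 SD or more over the vehicle control mean in both replicates, plus primary screen hit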;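 also: peak minus minimum thallium fluorescence divided by baseline after K/Tl stimulus; 0% = vehicle mean plus 3 SD and 100% = vehicle minus unstimulated blank difference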
Kir2-1 sel: tests whether KCNQ2 potentiators also affect mouse Kir2.1; shares compounds with KCNQ2 pot; HEK293 Kir2.1, FluxOR thallium flux fluorescence; activity over 3SD threshold, % at 10 µM; 1,200 tested, 2% active; AID 2345;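 active = fluorescence ratio rise of at least 3 SD above the vehicle-control mean, seen in both replicates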;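 also: 0% = vehicle mean plus 3 SD and 100% = vehicle minus no-stimulus blank window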
KCNQ2 W236L pot: potentiates the retigabine-insensitive rat KCNQ2 W236L mutant channel; current increase over 3SD of negative controls (%), stronger effect = higher value, % at 25 µM; 940 tested, 10% active; shares compounds with KCNQ2 pot; CHO KCNQ2-W236L, automated patch clamp current;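 active = current increase at least 3 SD of the untreated controls above them in both duplicate recordings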
Target sequence (O88943 whole entry W236L, looked up): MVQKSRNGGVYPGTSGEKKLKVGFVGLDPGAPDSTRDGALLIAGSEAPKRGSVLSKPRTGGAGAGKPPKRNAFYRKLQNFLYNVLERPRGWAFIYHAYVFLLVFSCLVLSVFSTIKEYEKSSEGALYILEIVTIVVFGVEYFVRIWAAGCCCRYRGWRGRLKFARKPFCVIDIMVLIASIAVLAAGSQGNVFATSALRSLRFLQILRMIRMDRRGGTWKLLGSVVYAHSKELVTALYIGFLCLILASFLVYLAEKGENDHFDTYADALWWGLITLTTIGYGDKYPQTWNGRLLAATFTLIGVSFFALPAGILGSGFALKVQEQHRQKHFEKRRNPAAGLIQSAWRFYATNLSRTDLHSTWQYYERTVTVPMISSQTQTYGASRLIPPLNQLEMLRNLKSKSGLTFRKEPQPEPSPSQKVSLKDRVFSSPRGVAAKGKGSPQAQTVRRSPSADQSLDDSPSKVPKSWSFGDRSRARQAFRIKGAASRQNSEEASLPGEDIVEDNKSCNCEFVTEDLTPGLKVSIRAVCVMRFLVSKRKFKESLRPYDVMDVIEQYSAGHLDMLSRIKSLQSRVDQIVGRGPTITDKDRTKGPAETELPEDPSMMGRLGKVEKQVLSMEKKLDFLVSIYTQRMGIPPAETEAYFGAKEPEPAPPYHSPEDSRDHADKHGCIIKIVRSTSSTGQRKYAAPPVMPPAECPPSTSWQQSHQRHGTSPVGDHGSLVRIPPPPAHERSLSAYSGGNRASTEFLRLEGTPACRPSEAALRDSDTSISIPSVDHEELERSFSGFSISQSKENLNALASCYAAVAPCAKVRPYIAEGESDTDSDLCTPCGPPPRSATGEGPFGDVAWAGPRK
Starred values were filed as active, the others as inactive; i = inactive; / = no result shown. An excerpt weighted towards active compounds, which were near 1.6% of everything screened.

SMILES	KCNQ2 block	KCNQ2 pot	Kir21 conf inh	HEK293 ctr	CHO-K1 Tl ctr	KCNQ1 pot spec	KCNQ2 pot conf	Kir2-1 sel	others
COc1cc(/C=N/n2nnnc2N)ccc1OCC#N	i	0.82	/	/	/	/	/	/
O=C(NCC(c1ccc(F)cc1)N1CCOCC1)c1ccc(C(=O)c2ccccc2)cc1 (configuration not stated)	i	2.24	/	/	/	/	/	/
CCN(CC(=O)Nc1ccc(OC)cc1)C(=O)c1cc([N+](=O)[O-])ccc1N1CCOCC1	i	0.97	/	/	/	/	/	/
Cc1ccc(-c2nc(CS(=O)(=O)CC(=O)N3CCCCCC3)c(C)o2)cc1	i	/	/	/	/	/	/	/
CCCOc1ccccc1NC(=O)c1ccc([N+](=O)[O-])cc1	i	0.94	/	/	/	/	/	/
Cc1ccc(C(C2=C(O)CC(C)(C)CC2=O)C2C(=O)CC(C)(C)CC2=O)o1 (configuration not stated)	i	8.67*	/	/	-16.7	53.9*	1.5*	-57.6	KCNQ2 W236L pot=45.6%*
CCC(=O)Nc1ccc(SC#N)cc1C	i	0.11	/	/	/	/	/	/
O=C(CC(NC(=O)c1ccccc1Cl)c1ccccc1)NCCc1ccc(Cl)cc1 (configuration not stated)	i	/	/	/	/	/	/	/
CN(C)S(=O)(=O)Nc1cccc(NC(=O)CC23CC4CC(CC(C4)C2)C3)c1	i	7.85*	i	i	7.1*	6.3*	-6.8	-29.5	KCNQ2 W236L pot=i
COc1cccc(/C=N/n2c(SC)nnc2-c2ccccc2)c1O	i	5.33*	i	i	-24.5	-4.0	-13.1	-28.8
S=c1nc[nH]c2c1cnn2-c1ccccc1	i	10*	i	162.0%*	31.5*	-9.4	2.7*	-37.0	KCNQ2 W236L pot=i
COc1ccc(CNc2nc3ccccc3n2CCN2CCCCC2)cc1	i	/	/	/	/	/	/	/
C=CCn1c(SCC(N)=O)nc2scc(-c3ccc(C)o3)c2c1=O	i	5.28*	i	195.0%*	22.4*	-16.8	25.0*	-26.1	KCNQ2 W236L pot=i
CCc1nnc(NC(=O)c2nc(S(=O)(=O)Cc3ccc(C)cc3)ncc2Cl)s1	i	14.6*	/	/	-21.6	-16.2	63.1*	-52.6	KCNQ2 W236L pot=26.3%*
Cc1cccc(C(=O)Nc2nnc(-c3ccc(C(C)(C)C)cc3)s2)c1	i	0.88	/	/	/	/	/	/
CC1=NN(C(=O)c2ccc(Cl)cc2)C(O)(c2ccccc2)C1 (configuration not stated)	i	20.3*	i	i	-13.5	-7.0	-2.4	-40.4	KCNQ2 W236L pot=i
O=C(O)c1cc(NN=Nc2cccc([N+](=O)[O-])c2)cc([N+](=O)[O-])c1	i	2.56	/	/	/	/	/	/
Cc1nn(C(C)(C)C)c(OC(=O)c2ccc3c(c2)OCO3)c1Sc1ccccc1	i	/	/	/	/	/	/	/
O=C1ON=C(c2ccccc2)/C1=C\c1ccco1	i	/	/	/	/	/	/	/
COc1ccccc1CCNCc1ccc(OC)c(OCc2ccccc2)c1	i	/	i	i	/	/	/	/
O=C(Nc1ccc2ncccc2c1)c1ccccc1Cl	i	/	/	/	/	/	/	/
COc1ccc(S(=O)(=O)N(CC(=O)NCc2ccco2)C2CCCCC2)cc1OC	i	/	/	/	/	/	/	/
CCOC(=O)c1ccccc1NC(=O)c1c(O)c2ccccc2n(CC)c1=O	i	/	/	/	/	/	/	/
Cc1ccc2nc(-c3ccc(NC(=O)CSc4nccc(=O)[nH]4)cc3)sc2c1	i	2.44	/	/	/	/	/	/
CC(C)(C)C(=O)Nc1ccc(C(=O)NNC(=O)c2ccccc2)cc1	i	/	/	/	/	/	/	/
COc1ccc(N2CCN(C(=O)CCNC(=O)c3ccccc3)CC2)cc1	i	1.69	/	/	/	/	/	/
Cc1cc(C)c2nc(N3CCC(C(=O)NCCCN4CC(C)CC(C)C4)CC3)sc2c1 (configuration not stated)	-6.42*	-6.42	50.0%*	i	/	/	/	/
Cc1cc(C2=NNC(=NCCc3ccccc3)SC2)c(C)n1CC1CCCO1 (configuration not stated)	i	/	/	/	/	/	/	/
